High-throughput results as filed in PubChem.
APP transl inh = APP translation inhibition; 0.82% of 190,000 active; SH-SY5Y APP 5'UTR-luciferase reporter, luminescence; inhibition, % at 2 µM;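 active means inhibition above a set limit, derived from the sample mean plus 3 SD, cut at about 45% in these data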
aSyn 5UTR inh = MLPCN primary screen, SNCA 5' untranslated region; 0.82% of 300,000 active; alpha-synuclein 5'UTR reporter, inhibitor activity; inhibition, % (tested at 7.5 µM); in the data active means inhibition above about 60%;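 further: H4 neuroglioblastoma cells stably carrying SNCA 5'UTR luciferase fusion; 0% = DMSO wells and 100% = positive control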
KLF5 inhibitor = kruppel-like factor 5 inhibition. AID 1700. DLD-1 KLF5 promoter-luciferase reporter, luminescence. 0.23% of 290,000 active. inhibition, % at 5 µM;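 active means inhibition above a per-plate limit of that plate's mean compound inhibition plus 3 SD, cut at about 60% in these data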;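 further: 0% = DMSO wells and 100% = LY294002 at 200 µM; higher means less KLF5 promoter-driven luciferase light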
BaF3 parental = reduces parental Ba/F3 cell viability, JAK2V617F counter-screen; CellTiter-Glo ATP luminescence; inhibition, % at 5.6 µM; 1.1% of 220,000 active;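 active means inhibition above a per-campaign cutoff, the mean inhibition of all tested compounds plus 3 SD, cut at about 27% in these data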;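 further: 0% = DMSO wells and 100% = JAK Inhibitor I control wells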
IEC-6 cytotox = counter-screen for KLF5 inhibitors: cytotoxicity in IEC-6 cells | IEC-6 cytotoxicity, luminescence viability | inhibition, % at 5 µM | 0.78% of 290,000 active;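 further: 0% = plate median of test compound wells and 100% = cytotoxic reference compound wells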
Ba/F3 V617F tox = lowers viability of Ba/F3 cells expressing EpoR and JAK2V617F. ATP luminescence. inhibition, % at 5.6 µM. 1.1% of 220,000 active;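 active means inhibition above the campaign mean plus 3 SD over all tested compounds, cut at about 24% in these data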;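 further: cytokine-independent growth of Ba/F3 cells driven by EpoR plus mutant JAK2; 0% = DMSO-treated cells and 100% = JAK inhibitor I control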
IEC-6 tox confirm = confirmation of cytotoxic compounds in rat IEC-6 intestinal epithelial cells; inhibition, % at 5 µM; IEC-6 rat intestinal epithelial viability, luminescence; 63% of 1,900 active; shares compounds with IEC-6 cytotox;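 further: 0% = vehicle and 100% = reference cytotoxic drug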
* marks the source's active call; other numbers are inactive results; nt = not tested or not shown. Shown are actives, neighbours in structure and some others; about 2.2% of the full set was active somewhere. Unless noted, no stated cut-off is given here; in the data, active means inhibition above about 22%; inactive means the rest.

SMILES	APP transl inh	aSyn 5UTR inh	KLF5 inhibitor	BaF3 parental	IEC-6 cytotox	Ba/F3 V617F tox	IEC-6 tox confirm
Cc1ccc2oc(/N=C(\N)NC(=O)C3CC3)nc2c1	nt	5	-14	29*	32*	38*	31*
Cc1ccc2nsnc2c1NC(=O)c1ccc([N+](=O)[O-])o1	nt	-173	6	nt	96*	nt	28*
O=C(NCCCN1CCOCC1)c1ccc2c(c1)N(Cc1cccc(Cl)c1)C(=O)CS2	nt	7	-30	nt	-3	nt	nt
CCC(COC)NC(=O)c1ccc(OC)c(OC2CCN(C(C)=O)CC2)c1 (configuration not stated)	nt	-2	-33	nt	-5	nt	nt
Cc1nsc2c1ccc1ccccc12	-2	-8	-16	2	-5	-6	nt
COc1cc(C(=O)Nc2ccc(C)cc2)c2ccccc2n1	nt	82*	62	nt	84*	nt	65*
COC(=O)c1cccc(Nc2c3c(nc4ccccc24)CCC3)c1	nt	-34	-7	nt	28*	nt	8
COc1ccccc1Nc1c2c(nc3ccccc13)CCC2	nt	19	14	nt	48*	nt	31*
COc1cc(-c2noc(C)c2C#Cc2ccc(N)cc2)cc(OC)c1OC	nt	88*	56	nt	87*	nt	64*
CCCCN1C(C)=CC(=C2C(=O)c3ccccc3C2=O)C=C1C	-180	46	-104	4	8	2	nt
Cc1csc2sc(-c3ccnc(SCC(=O)NCc4ccccc4)n3)c(C)c12	nt	15	52	60*	74*	81*	65*
CC(C)C(NC(=O)/C=C/c1cccc([N+](=O)[O-])c1)C(C)C	-8	11	-2	3	-5	-6	nt
O=C(Nc1ccccc1N1CCN(C(=O)c2ccccc2)CC1)c1ccc([N+](=O)[O-])o1	nt	-46	4	nt	28*	nt	12
CCOc1ccc2nc(NC(=O)c3ccoc3C)sc2c1	-168	30	-20	28*	26*	27*	36*
CCOc1ccc(Br)cc1CC(=O)O	-5	4	-15	2	-1	4	nt
O=C(O)CCCCCCCCc1cn(Cc2ccc(C(=O)c3ccccc3)cc2)nn1	nt	-35	-27	nt	72*	nt	24*
O=S(=O)(NC1c2cccc3cccc(c23)C1N1CCNCC1)c1ccc(Cl)cc1 (configuration not stated)	-13	4	10	11	36*	6	8
CC(C)NC(=S)NC(c1ccccc1)(c1ccccc1)c1ccccc1	nt	3	10	nt	7	nt	nt
CCn1c(-c2ccc(N(C)C)cc2)nc2ccccc21	-96	-97	-89	68*	30*	78*	6
Cc1ccc(-c2nc(NCCCO)c3ccccc3n2)cc1	nt	21	2	nt	4	nt	nt
Cc1nc2cc(-c3ccc(Br)cc3)[nH]n2c(=O)c1Cl	nt	-74	-75	nt	30*	nt	13
O=C(Nc1nc2c(F)cccc2s1)c1ccc([N+](=O)[O-])o1	nt	-95	-47	nt	40*	nt	15
CCOc1ccc(CN2CCN(S(=O)(=O)c3ccc(NC(C)=O)cc3)CC2)cc1	-30	8	-15	6	-2	0	nt
Cc1ccc(C(=O)Sc2cccccc2=O)cc1	nt	-109	31	nt	99*	nt	101*
O=C(N=C1SC2CS(=O)(=O)CC2N1Cc1ccccc1Cl)C1CCCO1 (configuration not stated)	nt	-4	-9	nt	2	nt	nt
SMILES	APP transl inh	aSyn 5UTR inh	KLF5 inhibitor	BaF3 parental	IEC-6 cytotox	Ba/F3 V617F tox	IEC-6 tox confirm
O=C(NCCc1ccccc1)c1cccnc1	-9	-99	-83	6	-1	-1	nt
Cc1ccc(-n2ncc(C(=O)Nc3cc(Cl)cc(Cl)c3)c2C2CCNCC2)cc1C	79*	93*	52	86*	98*	95*	97*
COc1cc(CC(=O)NCc2ccc3c(c2)OCO3)cc(OC)c1OC	-5	6	-28	5	-4	-2	nt
COc1ccc(OC)c(NC(=O)c2nc(S(=O)(=O)Cc3ccccc3)ncc2Cl)c1	nt	99*	45	nt	75*	nt	6
CS(=O)(=O)/C(C#N)=C\c1cnc(S(=O)(=O)c2ccccc2)s1	nt	-37	-21	nt	36*	nt	9
C=CCN1C(=O)N/C(=C/c2ccc(N3CCOCC3)o2)C1=O	88*	-14	-4	78*	32*	95*	0
O=C(Nc1ccccc1)c1ccc(Nc2c([N+](=O)[O-])cc([N+](=O)[O-])c3ccccc23)cc1	-17	20	-20	3	-4	-3	nt
Cc1ccc2[nH]c(C)c(/C=C/c3cc[n+](C)cc3)c2c1	nt	54	-10	nt	-1	nt	nt
COc1cc(C(=O)Nc2ccc3ccccc3c2)cc(OC)c1OC	nt	88*	43	nt	78*	nt	59*
CC1c2cc3c(cc2CCN1C(=O)c1cccc(Cl)c1)OCCCO3 (configuration not stated)	nt	-65	-10	nt	25*	nt	8
CCCn1c(SCC(=O)Nc2ccccc2OC)nnc1-c1ccco1	nt	2	39	nt	35*	nt	16
COc1ccccc1Nc1ccc2nonc2c1[N+](=O)[O-]	nt	20	-6	nt	-3	nt	nt
Cc1cccc(OCC(=O)Nc2ccc(C(=O)NCc3cccnc3)cc2)c1	10	9	7	-4	26*	12	-12
C[C@@H](C(=O)Nc1nc(-c2ccccn2)cs1)N1C(=O)C2CCCCC2C1=O (some centres not stated)	nt	9	-41	0	-1	-3	nt
O=C(Nc1ccc(-n2cccn2)cc1)C1CCCCN1Cc1cccc2c1OCO2 (configuration not stated)	nt	-2	39	nt	54*	nt	37*
Cc1ccc(N2C(=O)C(Cl)=C(N3CCCCCC3)C2=O)c(C)c1	nt	8	-25	nt	-2	nt	nt
Cc1nc2ccc(NC(=O)c3ccc([N+](=O)[O-])cc3)cc2[nH]1	nt	-106	-39	nt	-1	nt	nt
CC(C)c1c(C(=O)N/N=C/c2ccc(C(F)(F)F)cc2)nnn1-c1nonc1N	nt	-42	-2	nt	9	nt	nt
COc1ccccc1-n1nnnc1SCC(=O)Nc1cc(C)on1	-4	13	11	2	6	-1	nt
Cc1c(N=C/C=C2\N(C)c3ccccc3C2(C)C)c(=O)n(-c2ccccc2)n1C	-20	-30	-4	-1	2	-5	nt
CCn1c(SCC(=O)c2ccccc2)nc2ccccc2c1=O	2	-21	-8	7	61*	3	37*
Cn1c(=O)c(=O)n(C)c2cc(S(=O)(=O)N3CCCC3C(=O)Nc3ccc(F)cc3)ccc21 (configuration not stated)	nt	9	8	nt	0	nt	nt
CCCCC1(C(=O)OC)NC(c2ccc(O)cc2)C2C(=O)N(c3ccccc3)C(=O)C21 (configuration not stated)	nt	-13	-7	nt	0	nt	nt
N#CC(C#N)=C1C=CC=CN1/C(=C\c1ccco1)C(=O)c1ccccc1	96*	nt	23	71*	74*	92*	7
CCCCN1/C(=C/c2cccc[n+]2C)Sc2cc(NC(C)=O)ccc21	nt	-5	-25	nt	-4	nt	nt
COc1ccc(-c2nn(-c3ccccc3)cc2/C=N/N=C(N)N)cc1OC	-4	-20	4	1	-4	0	nt
CC12CN(C(=O)c3cccc([N+](=O)[O-])c3)C3(C#N)CC1CCC23C (configuration not stated)	nt	-1	-28	nt	0	nt	nt
Nc1ncnc2c1ncn2[C@H]1C[C@H](O)[C@@H](CO)O1	-4	nt	-26	9	5	1	nt
